From PubChem BioAssay AID743135 (Broad Institute, 2013)
Inconclusive results are not listed. A number with no mark means an inactive call.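 The calls were made as follows: active = fitted drop in cell viability signal with half-maximal potency at most twice the top valid dose; inconclusive = flat fit with a 30 to 70% drop, or poor fit; inactive = opposite direction, flat within 30%, or potency beyond limit.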

Assay: HEK293 cell cytotoxicity, dose response, cytotoxicity control, ATP luminescence, dry powder, Set3, 50 µM top (AID 743135)
Conditions: HEK293T viability, CellTiter-Glo ATP luminescence, 72 h; series mostly up to 50 µM; activity change, negative = cytotoxicity: at the top concentration

| SMILES | activity change, negative = cytotoxicity |
| --- | --- |
| Cc1c(C(=O)O)sc2nc(/C=C/c3ccc(N)nc3)[nH]c(=O)c12 | -10.6% |
| Cc1c(C(=O)O)sc2nc(/C=C/c3cccc(C(N)=O)c3)[nH]c(=O)c12 | -7.3% |
| Cc1c(C(=O)O)sc2nc(CCc3cccc(O)c3)[nH]c(=O)c12 | 0.17% |
| Cc1c(C(=O)O)sc2nc(/C=C/C=C/c3ccccc3)[nH]c(=O)c12 | -4.1% |
| Cc1c(C(=O)O)sc2nc(/C=C/c3cccc(OC(F)(F)F)c3)[nH]c(=O)c12 | -12% |
| Cc1c(C(=O)O)sc2nc(/C=C/c3cccnc3)[nH]c(=O)c12 | -11% |
| Cc1c(C(=O)O)sc2nc(/C=C/c3ccc4[nH]ccc4c3)[nH]c(=O)c12 | -10.9% |
| Cc1c(C(=O)O)sc2nc(/C=C/C3CC3)[nH]c(=O)c12 | -0.319% |
| Cc1c(C(=O)O)sc2nc(/C=C/c3cccc(N)c3)[nH]c(=O)c12 | -3.83% |
| Cc1c(C(=O)O)sc2nc(/C=C/c3cccc([N+](=O)[O-])c3)[nH]c(=O)c12 | 12.3% |
| Cc1c(C(=O)O)sc2nc(/C=C/c3ccccc3)[nH]c(=O)c12 | 4.18% |
| Cc1c(C(=O)O)sc2nc(/C=C/c3cc4ccccc4cn3)[nH]c(=O)c12 | 19.6% |
| Cc1c(C(=O)O)sc2nc(/C=C/c3cccc(F)c3)[nH]c(=O)c12 | 16.6% |
| Cc1c(C(=O)O)sc2nc(/C=C/c3ccc(O)cn3)[nH]c(=O)c12 | 6.21% [at 1.2 µM] |
| Cc1c(C(=O)O)sc2nc(/C=C/c3ccccn3)[nH]c(=O)c12 | -6.03% |
| Cc1c(C(=O)O)sc2nc(/C=C/c3ccccc3O)[nH]c(=O)c12 | -17.6% |
